Experimental data from PubChem BioAssay (Tox21).
Inconclusive results are not listed. Activity calls are given as the source filed them. Unless noted, calls follow the shape of the full dose curve.

Legend:
[1] = Nuclear factor erythroid 2-related factor 2/antioxidant responsive element (Nrf2/ARE) small molecule agonists: qHTS cell viability counter screen in human keratinocytes (AID 1919968; active = well fitted cell-killing curve with a large enough effect in the repeat runs; also: nearly all actives have a fitted effect of over 55% in size)
Summary of the method: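 KeratinoSens cells (HaCaT keratinocytes stably carrying an ARE-luciferase reporter) were seeded at 1,500 cells/well and rested 5 h at 37 C/5% CO2. They were then exposed to compounds in DMSO for 23 h. Viability was read by CellTiter-Fluor fluorescence after 1 h.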

[2] = Nuclear factor erythroid 2-related factor 2/antioxidant responsive element (Nrf2/ARE) small molecule agonists: luciferase reporter gene qHTS assay in human keratinocytes (AID 1919969); also: nearly all actives have a fitted effect of over 35% in size
[3] = target: Gonadotropin-releasing hormone receptor (Homo sapiens) (UniProt P30968); assay: Human gonadotropin-releasing hormone receptor (GnRHR) small molecule agonists, calcium flux assay in GnRHR-HEK293 cells (AID 1920063); also: nearly all actives have a fitted effect of over 35% in size
Sequence of Gonadotropin-releasing hormone receptor (Homo sapiens) (P30968 whole entry, looked up): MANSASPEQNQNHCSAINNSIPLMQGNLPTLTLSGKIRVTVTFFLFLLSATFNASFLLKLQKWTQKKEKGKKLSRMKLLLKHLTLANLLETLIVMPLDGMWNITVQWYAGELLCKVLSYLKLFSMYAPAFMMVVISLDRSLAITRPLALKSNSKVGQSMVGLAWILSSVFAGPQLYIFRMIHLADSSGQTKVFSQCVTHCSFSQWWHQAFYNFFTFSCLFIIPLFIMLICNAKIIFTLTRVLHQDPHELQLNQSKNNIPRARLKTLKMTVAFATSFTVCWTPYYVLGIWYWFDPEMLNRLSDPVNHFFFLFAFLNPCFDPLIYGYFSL
Summary of the method: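 HEK293 cells stably expressing human GnRHR were plated 18 h at 37 °C, loaded with calcium dye 1 h at 37 °C, then given compound in agonist mode; fluorescence (Ex/Em 480/540) read kinetically for 3 min at 1 s intervals.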

[4] = G protein-coupled receptor (GPCR) small molecule agonists, calcium flux assay: HEK293 wild type cell line counter screen (AID 1920065)
Summary of the method: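 Cells were plated and cultured 18 h at 37 C/5% CO2, then loaded with calcium dye for 1 h at 37 C. Compounds in DMSO were pin-transferred in agonist mode, and fluorescence (Ex/Em 480/540) was read kinetically for 3 min at 1 s intervals.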

[5] = p53 small molecule agonists, cell-based qHTS assay with human liver microsomes (AID 1963577);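 also: p53 response element beta-lactamase reporter cells with liver microsomes plus NADPH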
Summary of the method: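 p53RE-bla cells; 5 h settle, 37 C/5% CO2; cpd + HLM 0.5 mg/mL + NADPH 0.5 mg/mL (final); 16 h 37 C; LiveBLAzer 2 h RT dark; fluorescence readout.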

[6] = p53 small molecule agonists, cell-based qHTS assay with rat liver microsomes (AID 1963578)
Summary of the method: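 Rat liver microsome activation: microsomes 0.5 mg/mL, NADPH 0.5 mg/mL final; p53RE-bla cells, 16 h 37 C; LiveBLAzer readout, 2 h RT dark.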

[7] = p53 small molecule agonists, cell-based qHTS assay with human liver microsomes: qHTS cell viability counter screen (AID 1963579); also: nearly all actives have a fitted effect of over 45% in size
Summary of the method: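 Luminescent CellTiter-Glo read-out, 30 min at room temperature, gauged cytotoxicity in p53RE-bla cells exposed 16 h at 37 C to DMSO-dissolved compounds with metabolic activation by human liver microsomes and NADPH, each 0.5 mg/mL final.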

[8] = p53 small molecule agonists, cell-based qHTS assay with rat liver microsomes: qHTS cell viability counter screen (AID 1963580); also: nearly all actives have a fitted effect of over 45% in size
Summary of the method: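 p53RE-bla HCT-116 cells were exposed 16 h at 37 C to compounds with rat liver microsomes (0.5 mg/mL) and NADPH (0.5 mg/mL). Viability was measured in the same wells as ATP content by CellTiter-Glo luminescence.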

[9] = p53 small molecule agonists, cell-based qHTS assay: qHTS cell viability counter screen (AID 1963581); also: nearly all actives have a fitted effect of over 45% in size
Summary of the method: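 p53RE-bla HCT-116 cells were exposed to compounds for 16 h at 37 C; after the beta-lactamase FRET read in the same wells, CellTiter-Glo was added and luminescence (intracellular ATP) read after 30 min at room temperature.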

[10] = p53 small molecule agonists, cell-based qHTS assay (AID 1963582; active = well fitted activation curve with a large enough effect in the signal ratio in the repeat runs, not every such curve was filed as active; the % refers to the signal ratio)
Summary of the method: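 p53RE-bla beta-lactamase reporter cells rested 5 h at 37 C/5% CO2, then received compounds in DMSO by pin transfer and were incubated 16 h at 37 C. LiveBLAzer B/G FRET substrate was loaded for 2 h at room temperature before fluorescence reading.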

[11] = target: 5-hydroxytryptamine receptor 2A (Homo sapiens) (UniProt P28223); assay: 5-hydroxytryptamine receptor 2A (HTR2A) small molecule antagonists, cell-based qHTS assay (AID 1963586); also: nearly all actives have a fitted effect of over 45% in size
Sequence of 5-hydroxytryptamine receptor 2A (Homo sapiens) (P28223 whole entry, looked up): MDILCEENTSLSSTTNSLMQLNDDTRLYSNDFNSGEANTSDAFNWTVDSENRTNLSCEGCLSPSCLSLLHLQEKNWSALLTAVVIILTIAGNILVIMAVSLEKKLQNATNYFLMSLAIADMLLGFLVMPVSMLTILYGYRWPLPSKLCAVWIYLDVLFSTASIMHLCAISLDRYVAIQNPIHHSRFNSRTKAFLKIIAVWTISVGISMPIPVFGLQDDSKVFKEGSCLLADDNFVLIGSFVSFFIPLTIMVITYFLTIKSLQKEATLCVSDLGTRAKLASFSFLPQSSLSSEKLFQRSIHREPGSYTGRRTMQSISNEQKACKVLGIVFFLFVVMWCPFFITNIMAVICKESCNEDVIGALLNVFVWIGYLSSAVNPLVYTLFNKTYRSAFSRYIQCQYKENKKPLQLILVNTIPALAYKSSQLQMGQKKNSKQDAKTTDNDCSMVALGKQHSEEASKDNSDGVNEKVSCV
Summary of the method: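 Antagonist-mode intracellular calcium assay: DOI (4 nM) added after 5 min compound pre-incubation at room temperature to dye-loaded HTR2A-CHO cells. Fluorescence followed for 3 min, sampled every second.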

[12] = target: 5-hydroxytryptamine receptor 2A (Homo sapiens) (UniProt P28223); assay: 5-hydroxytryptamine receptor 2A (HTR2A) small molecule agonists, cell-based qHTS assay (AID 1963587); also: nearly all actives have a fitted effect of over 30% in size
Summary of the method: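 CHO cells stably expressing human HTR2A, plated 18 h, loaded with calcium dye 1 h at 37 C. Agonist mode: compounds added and intracellular calcium fluorescence recorded kinetically for 2 min at 1 sec intervals.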

[13] = target: Muscarinic acetylcholine receptor M1 (Homo sapiens) (UniProt P11229); assay: Cholinergic receptor muscarinic 1 (CHRM1) small molecule antagonists, cell-based qHTS assay (AID 1963588); also: nearly all actives have a fitted effect of over 40% in size
Sequence of Muscarinic acetylcholine receptor M1 (Homo sapiens) (P11229 whole entry, looked up): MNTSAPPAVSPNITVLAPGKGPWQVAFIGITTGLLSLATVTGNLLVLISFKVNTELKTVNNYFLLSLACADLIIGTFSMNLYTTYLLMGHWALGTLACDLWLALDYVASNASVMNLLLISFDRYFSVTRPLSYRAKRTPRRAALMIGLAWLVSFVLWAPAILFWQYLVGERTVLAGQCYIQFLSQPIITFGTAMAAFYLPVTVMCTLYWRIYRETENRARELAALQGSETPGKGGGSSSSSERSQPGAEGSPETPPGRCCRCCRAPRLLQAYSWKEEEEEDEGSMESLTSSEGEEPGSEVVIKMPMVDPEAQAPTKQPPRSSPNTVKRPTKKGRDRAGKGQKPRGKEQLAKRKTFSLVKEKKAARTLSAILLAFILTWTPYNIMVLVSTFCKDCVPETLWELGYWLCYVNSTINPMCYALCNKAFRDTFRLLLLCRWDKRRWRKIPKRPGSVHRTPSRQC
Summary of the method: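 CHRM1-CHO calcium-flux assay, antagonist mode. Cells were seeded 18 h, dye-loaded 1 h at 37 C and given compound for 5 min at RT, then acetylcholine was added at 50nM. FDSS fluorescence was read 3 min; 15 concentrations, three runs.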

[14] = target: Muscarinic acetylcholine receptor M1 (Homo sapiens) (UniProt P11229); assay: Cholinergic receptor muscarinic 1 (CHRM1) small molecule agonists, cell-based qHTS assay (AID 1963589); also: nearly all actives have a fitted effect of over 35% in size
Summary of the method: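 CHO cells stably expressing human CHRM1, seeded 18 h at 37 C/5% CO2, dye-loaded 1 h at 37 C, then given compound in agonist mode; intracellular calcium fluorescence read kinetically at 1 s intervals. Fifteen concentrations, three independent runs.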

[15] = cAMP Responsive Elements (CRE) small molecule agonists, cell-based qHTS assay (AID 1963590)
Summary of the method: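 CRE-bla HEK 293T cells in DMEM with 10% dialyzed FBS, NEAA, pyruvate and 25 mM HEPES were plated 18 h at 37 C/5% CO2, then exposed to compounds in DMSO for 3 h before LiveBLAzer B/G FRET substrate addition.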

[16] = cAMP Responsive Elements (CRE) small molecule antagonists, cell-based qHTS assay (AID 1963591; active = well fitted inhibition curve with a large enough effect in the signal ratio in the repeat runs, not every such curve was filed as active; the % refers to the signal ratio)
Summary of the method: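 CRE-bla HEK293T cells were plated 18 h at 37 °C/5% CO2, pinned with compound in DMSO, then stimulated with NKH477 at 0.25 uM final for 3 h. LiveBLAzer B/G FRET substrate was added and plates incubated 2 h at room temperature.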

[17] = target: Beta-2 adrenergic receptor (Homo sapiens) (UniProt P07550); assay: Adrenergic beta2 receptor (ADRB2) small molecule antagonists, cell-based qHTS assay (AID 1963592); also: series mostly up to about 92 µM; nearly all actives have a fitted effect of over 50% in size
Sequence of Beta-2 adrenergic receptor (Homo sapiens) (P07550 whole entry, looked up): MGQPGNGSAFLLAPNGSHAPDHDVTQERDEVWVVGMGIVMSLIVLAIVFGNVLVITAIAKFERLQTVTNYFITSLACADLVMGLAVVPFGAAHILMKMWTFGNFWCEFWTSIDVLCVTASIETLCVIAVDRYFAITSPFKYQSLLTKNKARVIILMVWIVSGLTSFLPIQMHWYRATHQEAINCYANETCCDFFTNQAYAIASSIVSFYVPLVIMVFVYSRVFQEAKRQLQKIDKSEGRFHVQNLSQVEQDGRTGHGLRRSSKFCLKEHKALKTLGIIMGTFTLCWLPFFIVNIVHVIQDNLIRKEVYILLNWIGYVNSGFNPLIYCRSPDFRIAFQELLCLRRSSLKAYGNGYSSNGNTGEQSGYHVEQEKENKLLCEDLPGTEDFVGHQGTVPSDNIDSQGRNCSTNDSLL
Summary of the method: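 Cells (CHO, stable ADRB2 overexpression) incubated 18-20hr at 37C; compounds added from DMSO; agonist mix (1nM isoproterenol, 100uM IBMX, 25uM Ro-20-1724) added; 0.5hr RT; d2-cAMP and anti-cAMP-cryptate added; 1hr RT; 665/615 nm read.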

[18] = target: Beta-2 adrenergic receptor (Homo sapiens) (UniProt P07550); assay: Adrenergic beta2 receptor (ADRB2) small molecule agonists, cell-based qHTS assay (AID 1963593);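 also: CHO cells stably overexpressing human ADRB2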
Summary of the method: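 CHO cells stably over-expressing ADRB2 were plated overnight at 37C, then dosed with compounds plus a stimulation mix containing 100uM IBMX and 25uM Ro-20-1724 for 0.5hr at room temperature. cAMP was measured by HTRF competition, 1hr.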

[19] = target: D(2) dopamine receptor (Homo sapiens) (UniProt P14416); assay: Dopamine D2 receptor (DRD2) small molecule agonists, cell-based qHTS assay (AID 1963594); also: nearly all actives have a fitted effect of over 35% in size
Sequence of D(2) dopamine receptor (Homo sapiens) (P14416 whole entry, looked up): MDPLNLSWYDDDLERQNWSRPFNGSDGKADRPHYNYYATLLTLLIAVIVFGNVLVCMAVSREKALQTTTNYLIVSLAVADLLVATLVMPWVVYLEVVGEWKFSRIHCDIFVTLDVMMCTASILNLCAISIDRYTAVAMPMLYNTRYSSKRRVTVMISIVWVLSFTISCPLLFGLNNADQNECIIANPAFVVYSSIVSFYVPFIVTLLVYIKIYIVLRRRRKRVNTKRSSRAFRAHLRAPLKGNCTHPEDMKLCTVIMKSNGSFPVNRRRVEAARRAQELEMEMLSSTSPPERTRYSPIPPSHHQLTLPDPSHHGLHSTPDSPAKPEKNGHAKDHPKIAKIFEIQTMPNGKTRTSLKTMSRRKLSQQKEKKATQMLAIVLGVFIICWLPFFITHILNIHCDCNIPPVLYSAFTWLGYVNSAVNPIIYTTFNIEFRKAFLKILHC
Summary of the method: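 HEK293 cells stably expressing human DRD2, pre-treated with PDE inhibitor Ro20-1724 (0.1 mM final) and compound 10 min at room temperature, then stimulated with NKH477 (200nM […]) for 30 min. cAMP read by HTRF (665/620 nm).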

[20] = target: D(2) dopamine receptor (Homo sapiens) (UniProt P14416); assay: Dopamine D2 receptor (DRD2) small molecule antagonists, cell-based qHTS assay (AID 1963595; active = well fitted inhibition curve with a large enough effect in the signal ratio in the repeat runs, with a control signal flat; the % refers to the signal ratio)
Summary of the method: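 Antagonist mode in DRD2-HEK293 cells: after compound addition with 0.1 mM Ro20-1724, cells received quinpirole (12 nM) and NKH477 (200 nM) for 30 min at room temperature; HTRF cAMP read after 1 h detection.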

Measured: Potency

Cc1ccc(S(=O)(=O)O)cc1C
inactive: all assays above

CC(C)Cc1ccccc1
inactive: all assays above

CCCCCCO
inactive: all assays above

CCC(C)C=O (stereo not drawn)
inactive: all assays above

O=C(O)c1cccc([N+](=O)[O-])c1
not listed: [7] | [8] | [16]
inactive: all other assays above

CC(=O)OC/C=C(\C)CCC=C(C)C
not listed: [11] | [13] | [18] | [19]
inactive: all other assays above

CC(=O)C(C)C
inactive: all assays above
